The target in experiment [1] is Transcription factor E2F1 (Homo sapiens) (UniProt Q01094). In words: ATG_E2F_CIS: Attagene CIS-FACTORIAL HepG2 Assay for human E2F Transcription Factor 1 (AID 2282935). Conditions: HepG2 Attagene cis-reporter, E2F reporter RNA transcripts; actives raise or lower the signal. In a few lines:
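First, HepG2 cells were transfected with reporter transcription units. Next, they were dosed for 24 h. Then RNA was isolated, converted to cDNA, PCR-amplified, FAM-labeled, HpaI-digested and analyzed by capillary electrophoresis.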

A short description of experiment [2]: ATG_E_Box_CIS: Attagene CIS-FACTORIAL HepG2 Assay for human Enhancer Box (E-box) (AID 2282936). The conditions noted are these: HepG2 E-box cis-reporter transcription, actives raise or lower the signal. In a few lines:
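Endogenous transcription factor activity was sensed in human HepG2 liver cells through transfected cis-promoter reporter units. After 24 h of dosing, total RNA was reverse-transcribed and reporter cDNA resolved by capillary electrophoresis.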

Experiment [3] in a line: ATG_M_61_CIS: Attagene CIS-FACTORIAL HepG2 Assay for M61 Transcription Factor (Internal Marker) (AID 2282937). The conditions noted are these: HepG2 Attagene CIS-FACTORIAL M61 internal marker reporter; actives raise or lower the signal. In a few lines: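 Readout is reporter mRNA by RT-PCR, fluorescent primer extension and capillary electrophoresis, with gain or loss fitted relative to DMSO. Transfected HepG2 cells carrying endogenous-TF-driven cis reporters were exposed to chemicals for 24 hours.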

The nature of experiment [4]: ATG_EGR_CIS: Attagene CIS-FACTORIAL HepG2 Assay for human Early Growth Response 1 (EGR1) (AID 2282938). Conditions: HepG2 Attagene CIS-FACTORIAL EGR reporter mRNA; actives raise or lower the signal. In a few lines:
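After 24 h compound exposure, RNA from reporter-transfected HepG2 cells was reverse-transcribed, PCR-amplified, fluorescently labelled and resolved by capillary electrophoresis. EGR1 reporter transcript changes, up or down, were fitted against DMSO, reflecting endogenous transcription-factor activity.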

Experiment [5] is described as follows: ATG_M_19_CIS: Attagene CIS-FACTORIAL HepG2 Assay for M19 Transcription Factor (Internal Marker) (AID 2282939). The conditions noted are these: HepG2 Attagene CIS-FACTORIAL M19 internal marker reporter; actives raise or lower the signal. In a few lines: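 Readout: fluorescent reporter-transcript fragments by capillary electrophoresis after RT-PCR. Human HepG2 liver cells carried transfected MRTU constructs reporting endogenous transcription-factor activity; exposure 24 h. Gain or loss of signal fitted relative to DMSO.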

Experiment [6] can be described thus: ATG_ERE_CIS: Attagene CIS-FACTORIAL HepG2 Assay for Estrogen Response Element (ERE) (AID 2282940). Conditions: HepG2 ERE cis-reporter, Attagene RNA transcript; actives raise or lower the signal. In a few lines:
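Readout: reporter mRNA induction by RT-PCR, FAM-labelled primer extension, HpaI digestion and capillary electrophoresis, 24 h after dosing transfected HepG2 cells. Endogenous transcription factors act on cis-element-regulated reporters. Gain or loss fitted against DMSO.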

Experiment [7] can be described thus: ATG_Ets_CIS: Attagene CIS-FACTORIAL HepG2 Assay for human Erythroblast Transformation Specific (ETS) (AID 2282941). Conditions: HepG2 ETS cis-reporter transcription, actives raise or lower the signal. In a few lines: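 Multiplexed reporter transcript profiling: HepG2, 24 h treatment, total RNA to cDNA, PCR, 6-FAM labelling, HpaI cut, capillary electrophoresis. Gain- or loss-of-signal fitted against DMSO.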

Experiment [8] has as its target Hepatocyte nuclear factor 3-beta (Homo sapiens) (UniProt Q9Y261). In words: ATG_FoxA2_CIS: Attagene CIS-FACTORIAL HepG2 Assay for human Forkhead box A2 (FOXA2) (AID 2282942). The conditions noted are these: HepG2 cis-reporter transcription factor activity, 24 h; actives raise or lower the signal. In a few lines: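 Endogenous transcription factor activity is captured via cis-element-driven reporter transcripts in transfected HepG2. Total RNA taken at 24 h post-dosing; labelled RT-PCR products resolved by capillary electrophoresis. Gain or loss fitted versus DMSO.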

The nature of experiment [9]: ATG_FoxO_CIS: Attagene CIS-FACTORIAL HepG2 Assay for human Forkhead box O (FoxO) (AID 2282943). Conditions: HepG2 Attagene cis-reporter, FoxO element, mRNA; actives raise or lower the signal. In a few lines: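 HepG2 cells transiently transfected with cis-promoter-driven multiple reporter transcription units; 24 h after chemical dosing, reporter mRNA quantified by RT-PCR, fluorescent primer extension, HpaI digestion and capillary electrophoresis. Bidirectional fitting versus DMSO baseline.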

A short description of experiment [10]: ATG_GATA_CIS: Attagene CIS-FACTORIAL HepG2 Assay for human GATA Binding Protein (AID 2282944). The conditions noted are these: HepG2 GATA cis-element reporter, Attagene multiplex mRNA; actives raise or lower the signal. In a few lines: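 Read-out: fluorescent reporter mRNA fragments resolved by capillary electrophoresis after RT-PCR. Human liver HepG2 cells carried transiently transfected cis-regulated reporter constructs; chemicals incubated 24 h; gain or loss of signal fitted relative to DMSO.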

Experiment [11] in a line: ATG_GLI_CIS: Attagene CIS-FACTORIAL HepG2 Assay for human Zinc Finger Protein GLI1 (AID 2282945). Conditions: HepG2, Attagene cis-factorial reporter mRNA, GLI element; actives raise or lower the signal. In a few lines:
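HepG2 cells transiently transfected with cis-promoter multiplexed reporter units report endogenous transcription factor activity. After 24 h chemical exposure, reporter mRNA was quantified by RT-PCR, 6-FAM labelling, HpaI digestion and capillary electrophoresis, with bidirectional fitting against DMSO.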

Experiment [12] has as its target Bile acid receptor (Homo sapiens) (UniProt Q96RI1). In words: ATG_IR1_CIS: Attagene CIS-FACTORIAL HepG2 Assay for human Nuclear Receptor Subfamily 1 Group H Member 4 (NR1H4), IR1 submotif (AID 2282946). The conditions noted are these: IR1 reporter transcription, actives raise or lower the signal. In a few lines:
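Readout: reporter transcript levels by RT-PCR with fluorescent capillary electrophoresis, from HepG2 cells transiently transfected with multiplexed cis-regulated reporters and dosed 24 h. Gain- or loss-of-signal fitted versus DMSO negative control.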

Experiment [13] can be described thus: ATG_GRE_CIS: Attagene CIS-FACTORIAL HepG2 Assay for human Glucocorticoid Response Elements (GRE) (AID 2282947). Conditions: HepG2 GRE cis-reporter, Attagene multiplex mRNA; actives raise or lower the signal. In a few lines: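 Cells (HepG2) bearing transfected cis-promoter reporter transcription units were treated with chemical for 24 hours. Reporter mRNA was measured via RT-PCR with capillary electrophoresis, and activity was fitted in both directions relative to DMSO.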

The nature of experiment [14]: ATG_ISRE_CIS: Attagene CIS-FACTORIAL HepG2 Assay for human Interferon Regulatory Factor 1 (IRF1) binding to an Interferon-Stimulated Response Element (ISRE) (AID 2282948). Conditions: HepG2 ISRE cis-reporter (Attagene), mRNA transcription readout; actives raise or lower the signal. In a few lines: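 Signal reflects induction or loss of ISRE-linked reporter mRNA in transiently transfected HepG2 cells after a 24 h treatment, detected by fluorescent RT-PCR fragments on capillary electrophoresis and normalised to DMSO.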

Experiment [15] in a line: ATG_M_32_CIS: Attagene CIS-FACTORIAL HepG2 Assay for M32 Transcription Factor (Internal Marker) (AID 2282949).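 Further: background control marker of the multiplexed CIS panel rather than a real target.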 Conditions: HepG2 Attagene cis-factorial M32 reporter, mRNA; actives raise or lower the signal. In a few lines:
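HepG2 transfectants (cis-regulated reporter transcription units) dosed 24 h. Reporter mRNA by RT-PCR plus CE, analysed as gain or loss relative to DMSO.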

Experiment [16] in a line: ATG_M_06_CIS: Attagene CIS-FACTORIAL HepG2 Assay for M06 Transcription Factor (Internal Marker) (AID 2282950). The conditions noted are these: HepG2 Attagene CIS-FACTORIAL M06 internal marker reporter; actives raise or lower the signal. In a few lines:
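Terse: HepG2, transient MRTU transfection (FuGene 6), 24 h dosing; total RNA, oligo(dT) RT, PCR, FAM label, HpaI cut, capillary electrophoresis; bidirectional fit vs DMSO baseline; background-control endpoint.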

Experiment [17] addresses Hypoxia-inducible factor 1-alpha (Homo sapiens) (UniProt Q16665). In words: ATG_HIF1a_CIS: Attagene CIS-FACTORIAL HepG2 Assay for human Hypoxia Inducible Factor 1 (HIF1A) (AID 2282951). The conditions noted are these: HepG2 Attagene cis-factorial HIF1a reporter transcription; actives raise or lower the signal. In a few lines: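 Activity is fitted in both directions relative to DMSO. Reporter transcripts are read by RT-PCR, fluorescent primer extension and capillary electrophoresis after 24 h chemical treatment. The cells are HepG2 carrying transiently transfected cis-element-driven reporter units responding to endogenous factors.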

For experiment [18], the target named is Hepatocyte nuclear factor 6 (Homo sapiens) (UniProt Q9UBC0). In words: ATG_HNF6_CIS: Attagene CIS-FACTORIAL HepG2 Assay for human Hepatocyte Nuclear Factor 6 (HNF6) (AID 2282952). Conditions: HepG2 Attagene cis-factorial HNF6 reporter transcription; actives raise or lower the signal. In a few lines:
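Activity values derive from bidirectional fitting against DMSO of reporter mRNA levels, measured by capillary electrophoresis of labelled RT-PCR products from HepG2 cells exposed 24 h.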

Experiment [19] addresses Heat shock factor protein 1 (Homo sapiens) (UniProt Q00613). In words: ATG_HSE_CIS: Attagene CIS-FACTORIAL HepG2 Assay for human Heat Shock Transcription Factor 1 (HSE) (AID 2282953). Conditions: HepG2 HSE cis-reporter, Attagene RNA transcription; actives raise or lower the signal. In a few lines:
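Read-out: fluorescence of reporter-specific RT-PCR fragments separated by capillary electrophoresis. HepG2 carrying transfected cis-element reporter units; 24 h dosing; activity fitted in both directions relative to DMSO baseline.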

Experiment [20] in a line: ATG_MRE_CIS: Attagene CIS-FACTORIAL HepG2 Assay for human Metal Responsive Element (MRE) (AID 2282954). The conditions noted are these: HepG2 MRE cis-reporter transcription, Attagene multiplex; actives raise or lower the signal. In a few lines:
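Cells were transfected with cis-promoter reporter transcription units, then dosed for 24 h. RNA was reverse-transcribed, amplified, fluorescently labelled and resolved by capillary electrophoresis, and activity was fitted in both directions relative to DMSO.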

The structures appear in SMILES notation. Calls of active or inactive are those of the source. How the source made its calls: active means hit-call score of the fitted dose curve at least 0.9, where 1 is the maximum; inactive means score below 0.9.

This passage reports outcome and AC50 results from PubChem BioAssay (EPA / NIEHS).

Sequence of Hepatocyte nuclear factor 6 (Homo sapiens) (Q9UBC0 whole entry, looked up): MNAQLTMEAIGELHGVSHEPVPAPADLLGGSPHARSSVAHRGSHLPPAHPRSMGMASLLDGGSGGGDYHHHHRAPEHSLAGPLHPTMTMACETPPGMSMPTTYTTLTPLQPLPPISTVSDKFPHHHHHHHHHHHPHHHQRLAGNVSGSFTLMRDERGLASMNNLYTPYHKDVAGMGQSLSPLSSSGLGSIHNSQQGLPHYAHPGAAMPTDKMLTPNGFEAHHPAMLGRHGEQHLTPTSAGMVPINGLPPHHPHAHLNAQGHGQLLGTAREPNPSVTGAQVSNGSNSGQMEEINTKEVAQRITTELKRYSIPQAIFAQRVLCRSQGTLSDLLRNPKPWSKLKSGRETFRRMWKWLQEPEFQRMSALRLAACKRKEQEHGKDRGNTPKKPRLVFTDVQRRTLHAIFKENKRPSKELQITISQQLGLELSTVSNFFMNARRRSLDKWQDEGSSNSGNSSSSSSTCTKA
Sequence of Transcription factor E2F1 (Homo sapiens) (Q01094 whole entry, looked up): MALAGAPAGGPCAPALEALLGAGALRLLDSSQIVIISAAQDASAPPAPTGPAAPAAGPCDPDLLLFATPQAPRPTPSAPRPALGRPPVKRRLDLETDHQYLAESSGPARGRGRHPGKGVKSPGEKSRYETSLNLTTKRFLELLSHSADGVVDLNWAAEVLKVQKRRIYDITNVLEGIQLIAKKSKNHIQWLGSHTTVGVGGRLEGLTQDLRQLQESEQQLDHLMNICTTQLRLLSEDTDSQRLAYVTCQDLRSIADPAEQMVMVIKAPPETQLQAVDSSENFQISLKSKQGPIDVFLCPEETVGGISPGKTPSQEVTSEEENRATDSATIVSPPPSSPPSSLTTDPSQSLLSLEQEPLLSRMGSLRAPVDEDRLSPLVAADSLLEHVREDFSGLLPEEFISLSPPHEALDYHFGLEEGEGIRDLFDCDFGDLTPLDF
Sequence of Hypoxia-inducible factor 1-alpha (Homo sapiens) (Q16665 whole entry, looked up): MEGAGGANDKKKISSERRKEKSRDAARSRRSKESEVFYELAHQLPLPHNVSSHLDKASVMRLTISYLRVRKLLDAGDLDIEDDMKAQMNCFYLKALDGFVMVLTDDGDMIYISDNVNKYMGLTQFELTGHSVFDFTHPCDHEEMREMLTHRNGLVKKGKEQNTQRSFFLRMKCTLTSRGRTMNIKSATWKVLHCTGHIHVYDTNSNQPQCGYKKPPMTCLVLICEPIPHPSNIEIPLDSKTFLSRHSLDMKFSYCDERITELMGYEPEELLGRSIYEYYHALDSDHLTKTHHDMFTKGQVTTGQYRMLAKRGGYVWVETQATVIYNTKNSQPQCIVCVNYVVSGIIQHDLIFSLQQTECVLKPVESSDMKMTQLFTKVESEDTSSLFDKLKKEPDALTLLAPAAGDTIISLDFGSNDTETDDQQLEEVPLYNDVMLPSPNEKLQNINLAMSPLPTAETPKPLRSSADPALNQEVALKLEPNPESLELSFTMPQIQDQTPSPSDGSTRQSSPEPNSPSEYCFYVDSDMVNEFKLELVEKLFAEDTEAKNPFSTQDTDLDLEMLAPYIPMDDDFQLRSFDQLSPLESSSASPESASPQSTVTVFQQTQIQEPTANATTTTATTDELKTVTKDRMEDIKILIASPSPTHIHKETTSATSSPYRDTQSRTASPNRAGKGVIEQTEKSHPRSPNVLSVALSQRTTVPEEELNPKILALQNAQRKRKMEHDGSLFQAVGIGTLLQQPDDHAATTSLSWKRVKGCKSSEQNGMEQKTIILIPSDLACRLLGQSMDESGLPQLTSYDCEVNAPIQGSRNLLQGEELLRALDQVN
Sequence of Hepatocyte nuclear factor 3-beta (Homo sapiens) (Q9Y261 whole entry, looked up): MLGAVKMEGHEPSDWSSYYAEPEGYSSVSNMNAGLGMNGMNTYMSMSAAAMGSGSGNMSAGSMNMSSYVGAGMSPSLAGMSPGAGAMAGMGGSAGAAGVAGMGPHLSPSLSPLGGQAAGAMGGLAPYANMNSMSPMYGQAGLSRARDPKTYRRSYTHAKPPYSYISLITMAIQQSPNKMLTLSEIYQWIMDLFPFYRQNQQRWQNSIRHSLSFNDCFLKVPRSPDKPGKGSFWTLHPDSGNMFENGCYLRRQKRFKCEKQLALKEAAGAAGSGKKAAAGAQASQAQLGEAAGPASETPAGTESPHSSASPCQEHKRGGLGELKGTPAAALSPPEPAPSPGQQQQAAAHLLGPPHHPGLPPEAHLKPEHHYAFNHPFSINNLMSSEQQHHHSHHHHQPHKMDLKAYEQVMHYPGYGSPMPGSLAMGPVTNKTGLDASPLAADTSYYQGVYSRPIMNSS
Sequence of Bile acid receptor (Homo sapiens) (Q96RI1 whole entry, looked up): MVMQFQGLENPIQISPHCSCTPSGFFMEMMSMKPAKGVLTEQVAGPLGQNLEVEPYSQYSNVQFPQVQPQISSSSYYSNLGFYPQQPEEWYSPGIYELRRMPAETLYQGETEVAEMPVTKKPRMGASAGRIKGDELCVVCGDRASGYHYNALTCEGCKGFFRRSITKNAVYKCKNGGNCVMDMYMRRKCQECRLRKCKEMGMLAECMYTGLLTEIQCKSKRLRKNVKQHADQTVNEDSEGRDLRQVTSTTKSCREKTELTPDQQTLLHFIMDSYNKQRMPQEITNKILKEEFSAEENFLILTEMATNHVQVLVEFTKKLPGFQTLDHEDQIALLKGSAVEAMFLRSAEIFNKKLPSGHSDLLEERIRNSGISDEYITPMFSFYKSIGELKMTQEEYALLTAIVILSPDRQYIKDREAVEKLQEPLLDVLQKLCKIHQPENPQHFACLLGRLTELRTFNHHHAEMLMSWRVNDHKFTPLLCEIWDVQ
Sequence of Heat shock factor protein 1 (Homo sapiens) (Q00613 whole entry, looked up, the tested form may be a part): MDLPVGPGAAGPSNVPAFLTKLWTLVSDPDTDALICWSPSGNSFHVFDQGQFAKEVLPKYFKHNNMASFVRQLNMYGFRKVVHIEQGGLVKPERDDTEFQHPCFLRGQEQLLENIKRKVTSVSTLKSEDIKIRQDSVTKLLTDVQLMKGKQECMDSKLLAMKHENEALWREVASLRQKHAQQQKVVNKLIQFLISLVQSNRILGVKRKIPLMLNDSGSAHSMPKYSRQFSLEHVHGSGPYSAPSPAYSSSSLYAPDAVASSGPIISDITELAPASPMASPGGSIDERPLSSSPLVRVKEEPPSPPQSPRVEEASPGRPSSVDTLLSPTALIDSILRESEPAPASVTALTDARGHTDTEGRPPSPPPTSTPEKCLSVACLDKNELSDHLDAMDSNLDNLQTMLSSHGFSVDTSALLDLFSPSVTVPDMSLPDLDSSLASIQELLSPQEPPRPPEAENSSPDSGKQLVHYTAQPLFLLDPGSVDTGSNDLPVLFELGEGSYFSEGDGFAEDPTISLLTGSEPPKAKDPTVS

A word on the AC50: it is the concentration giving half of the maximal activity seen. Turning to `CCNc1nc(Cl)nc(NC(C)(C)C)n1`, the molecule was called inactive in [1], in experiment [2], in [3], in [4], in experiment [5] and in experiment [7]. For the same molecule, the molecule was called inactive in experiment [8], in experiment [9], in experiment [10], in experiment [11], in experiment [12] and in experiment [13]. Also, the call in experiment [14], in experiment [15], in [16], in experiment [17], in experiment [18] and in [19] was inactive. Further, in experiment [20], the call was inactive. For the same molecule, in experiment [6], the AC50 was 8.92 µM (active).

In the case of `N#Cc1cc([N+](=O)[O-])ccc1N`, the molecule was called inactive in [1], in [2], in experiment [3], in [4], in experiment [5] and in experiment [6]. Besides, the result in experiment [7], in [8], in experiment [9], in [10], in experiment [11] and in experiment [12] was inactive. Besides, the result in experiment [13], in experiment [14], in experiment [15], in experiment [16], in experiment [17] and in experiment [18] was inactive. Further, the result in experiment [19] and in experiment [20] was inactive.

As for `Cn1[nH]nnc1=S`, the molecule was classed as inactive in experiment [1], in experiment [2], in [3], in experiment [4], in experiment [5] and in [6]. Further, the molecule was called inactive in [7], in experiment [8], in [9], in [10], in experiment [11] and in experiment [12]. The call in [13], in experiment [14], in experiment [15], in [16], in [18] and in experiment [19] was inactive. For the same molecule, the call in experiment [20] was inactive. In addition, the half-maximal activity concentration (AC50) in experiment [17] was 27 µM (active).
